# Laboratory results taken from PubChem BioAssay (Tox21).
# Values joined by “and” are separate entries in the source; they are usually repeats but may differ in a detail not shown here. Identical values can stand only once. Inconclusive results are not listed. A structure can be active in one record and inactive in another. Active and inactive are the calls of the source. Calls follow the shape of the dose curve; as a rule, active = well fitted inhibition curve with a large enough effect in the repeat runs; inconclusive = weak or mixed curves; inactive = no such curve, though single readings can be large or run the other way.
# Target: Cytochrome P450 2C19 (Homo sapiens) (UniProt P33261)
# Assay: Cytochrome P450 Family 2 Subfamily C Member 19 (CYP2C19) small molecule antagonists: luciferase reporter qHTS assay (AID 1671197); also: nearly all actives have a fitted effect of over 65% in size
# Conditions: P450-Glo CYP2C19 enzyme, luciferin luminescence, 1 h; series mostly up to 52.9 µM; activity change, negative = inhibition: at the top concentration
# How it was run: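 First, compounds are pinned into enzyme-substrate mix and held 10 min at room temperature. Second, NADPH regeneration solution is added and plates incubate 1 h at 37C. Third, detection reagent is added and luminescence read after 20 min.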
# % is scaled to controls: 0 for no effect and ±100 for the full control effect; potency is read from the fitted curve at half-maximal effect.
# Sequence of Cytochrome P450 2C19 (Homo sapiens) (P33261 whole entry, looked up): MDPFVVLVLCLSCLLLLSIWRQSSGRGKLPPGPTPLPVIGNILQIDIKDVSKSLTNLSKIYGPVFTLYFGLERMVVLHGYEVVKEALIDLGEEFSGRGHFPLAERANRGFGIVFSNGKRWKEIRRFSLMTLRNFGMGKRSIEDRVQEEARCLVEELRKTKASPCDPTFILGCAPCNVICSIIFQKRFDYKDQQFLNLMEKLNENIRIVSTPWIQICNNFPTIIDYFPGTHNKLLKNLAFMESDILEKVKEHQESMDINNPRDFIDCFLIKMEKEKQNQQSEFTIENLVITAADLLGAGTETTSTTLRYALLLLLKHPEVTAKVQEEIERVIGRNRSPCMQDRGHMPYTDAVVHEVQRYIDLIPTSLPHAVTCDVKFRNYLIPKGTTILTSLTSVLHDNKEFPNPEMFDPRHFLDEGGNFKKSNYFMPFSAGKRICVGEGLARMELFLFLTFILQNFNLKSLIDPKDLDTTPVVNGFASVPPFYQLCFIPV
SMILES,Potency,"activity change, negative = inhibition"
C[C@@H]1C[C@H]2[C@@H]3CCC4=CC(=O)C=C[C@]4(C)[C@@]3(Cl)[C@@H](O)C[C@]2(C)[C@@]1(OC(=O)c1ccco1)C(=O)CCl,9.77 µM (active),–
OCc1c[nH]c2ccccc12,2.52 µM (active),–
CC[C@H](c1ccc(O)cc1)[C@@H](CC)c1ccc(O)cc1,79.6 µM (active) and inactive,–
CCN(C(=O)N(CC)c1ccccc1)c1ccccc1,7.96 µM (active),–
CCCC(=O)OC[C@@H](OC(=O)CCC)[C@@H](OC(=O)CCC)[C@H](Cn1c2nc(=O)[nH]c(=O)c-2nc2cc(C)c(C)cc21)OC(=O)CCC,8.71 µM (active),–
CCCCCCCCOC(=O)c1ccc(O)cc1,22.4 µM (active) and 10 µM (active),–
Cc1cccc(N(C)C(=S)Oc2ccc3c(c2)C2CCC3C2)c1 (stereo not given),1.74 µM (active),–
CCCCCCCCOc1ccccc1C(=O)Nc1ccc(C(=O)OCC[N+](C)(CC)CC)cc1,3.89 µM (active),–
CCCCC(CC)CN=C(N)NC(N)=NCCCCCCN=C(N)NC(N)=NCC(CC)CCCC (stereo not given),17.4 µM (active),–
COCCCC/C(=N\OCCN)c1ccc(C(F)(F)F)cc1,0.692 µM (active),–
CCCCN1CCCC[C@H]1C(=O)Nc1c(C)cccc1C,–,12.7% (inactive)
ON=C1CCCC1,32.8 µM (active),–
Nc1nc2ccccc2n1Cc1ccc(F)cc1,15.5 µM (active),–
Clc1ccc(C(Cn2ccnc2)OCc2ccc(Sc3ccccc3)cc2)c(Cl)c1 (stereo not given),2.75 µM (active),–
O=C(NO)C1(NS(=O)(=O)c2ccc(Oc3ccc(F)cc3)cc2)CCOCC1,71 µM (active),–
Nc1c(Cl)cc(Cl)cc1Cl,–,-17.9% [at 115 µM] (inactive)
O=C1Cc2cc(CCN3CCN(c4nsc5ccccc45)CC3)c(Cl)cc2N1,21.9 µM (active),–
Oc1ccc2c(c1)-c1ccccc1C2,39.9 µM (active),–

SMILES,Potency,"activity change, negative = inhibition"
Oc1ccc(Cl)cc1Sc1cc(Cl)ccc1O,1.26 µM (active) and 1.55 µM (active),–
O=C(Nc1cccc([N+](=O)[O-])c1)c1cc2ccccc2cc1O,79.6 µM (active),–
Fc1ccc([C@@H]2CCNC[C@H]2COc2ccc3c(c2)OCO3)cc1,–,-12.9% (inactive)
Cc1ccc(-n2nc(C(C)(C)C)cc2NC(=O)Nc2ccc(OCCN3CCOCC3)c3ccccc23)cc1,3.89 µM (active),–
CN(C/C=C/C#CC(C)(C)C)Cc1cccc2ccccc12,17.4 µM (active),–
CCCCCCC[N+](CC)(CC)CCCCc1ccc(Cl)cc1,–,-14% (inactive)
CC(=O)S[C@@H]1CC2=CC(=O)CC[C@]2(C)[C@H]2CC[C@@]3(C)[C@@H](CC[C@@]34CCC(=O)O4)[C@H]12,6.33 µM (active),–
CC(C)n1nc(-c2cc3cc(O)ccc3[nH]2)c2c(N)ncnc21,0.49 µM (active),–
N/C(=N\N=C\c1ccc(Cl)cc1)N/N=C/c1ccc(Cl)cc1,2.19 µM (active),–
CC(C)(C)C(=O)OCOC(=O)[C@@H]1N2C(=O)[C@@H](NC(=O)[C@H](N)c3ccccc3)[C@H]2SC1(C)C,–,9.93% (inactive)
CCC(CN)=C(c1ccccc1)c1ccccc1,4.36 µM (active),–
Cc1cc(O)c(Cl)c(C)c1Cl,56.4 µM (active),–
Oc1cccc(-c2c3nc(c(-c4cccc(O)c4)c4ccc([nH]4)c(-c4cccc(O)c4)c4nc(c(-c5cccc(O)c5)c5ccc2[nH]5)CC4)C=C3)c1,38.9 µM (active),–
Nc1cc(C(F)(F)F)ccc1S,2.19 µM (active),–
Cn1cc(C(=O)[C@@H]2CCc3nc[nH]c3C2)c2ccccc21,8.71 µM (active),–
CC1=C(C(=O)OC(C)C)C(c2cccc([N+](=O)[O-])c2)C(C(=O)OC2CN(C(c3ccccc3)c3ccccc3)C2)=C(N)N1 (stereo not given),1.74 µM (active),–
Cc1[nH]cnc1C[C@H]1CCc2c(C)c3ccccc3n2C1=O,1.95 µM (active),–
